From PubChem BioAssay AID1159580 (chemical genetic matrix, 2015)
The whole screen tested about 5,500 compounds, of which about 2,000 (36%) were called active. Another 18% or so got no clear call; they are omitted. No stated cut-off is given here; in the data, active means normalized growth mostly below about 0.91 (no sharp cut-off); inconclusive means no clear call, values can overlap the other calls; inactive means mostly above about 0.92. This is one part of the list.

Assay: chemical genetic growth profiling, strain panel (AID 1159580);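 further: tested at 20 µM; growth read once vehicle control cultures reached saturation at 30 °C; 1 = growth at the plate median or of vehicle wells; lower values mean less growth of the strain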
Conditions: growth OD

Measured: normalized growth

CCCCCCC(C)OC(=O)COc1ccc(Cl)cc1Cl (configuration not stated)
inactive: S. cerevisiae deletion strains, locus YJR075W, strain HOC1, active compounds read low 0.931 | S. cerevisiae deletion strains, locus YKL009W, strain mrt4, active compounds read low 0.992 | S. cerevisiae deletion strains, locus YKL068W, active compounds read low 0.998 | S. cerevisiae deletion strains, locus YKL085W, strain MDH1 (second series), active compounds read low 0.984 | S. cerevisiae deletion strains, locus YKL085W, strain MDH1, active compounds read low 0.984 | S. cerevisiae deletion strains, locus YKL160W, strain elf1, active compounds read low 0.996 | S. cerevisiae deletion strains, locus YKL190W, strain CNB1, active compounds read low 0.997 | S. cerevisiae deletion strains, locus YKR001C, strain vps1, active compounds read low 0.998 | S. cerevisiae deletion strains, locus YKR026C, strain gcn3, active compounds read low 0.989 | S. cerevisiae deletion strains, locus YKR091W, strain srl3, active compounds read low 0.993 | S. cerevisiae deletion strains, locus YLL001W, strain dnm1, active compounds read low 0.991 | S. cerevisiae deletion strains, locus YLL026W, active compounds read low 0.986 | S. cerevisiae deletion strains, locus YLL041C, strain sdh2, active compounds read low 0.994 | S. cerevisiae deletion strains, locus YLR027C, strain aat2, active compounds read low 0.995 | S. cerevisiae deletion strains, locus YLR039C, strain RIC1, active compounds read low 0.893 | S. cerevisiae deletion strains, locus YLR058C, strain SHM2, active compounds read low 0.996 | S. cerevisiae deletion strains, locus YLR102C, strain apc9, active compounds read low 1 | S. cerevisiae deletion strains, locus YLR113W, strain HOG1, active compounds read low 0.961 | S. cerevisiae deletion strains, locus YLR221C, strain rsa3, active compounds read low 0.989 | S. cerevisiae deletion strains, locus YLR258W, strain gsy2, active compounds read low 0.981 | S. cerevisiae deletion strains, locus YLR262C, strain YPT6 (second series), active compounds read low 0.971 | S. cerevisiae deletion strains, locus YLR262C, strain YPT6, active compounds read low 0.983 | S. cerevisiae deletion strains, locus YLR268W, strain sec22, active compounds read low 0.997 | S. cerevisiae deletion strains, locus YLR320W, strain mms22, active compounds read low 0.982 | S. cerevisiae deletion strains, locus YLR330W, strain CHS5, active compounds read low 0.992 | S. cerevisiae deletion strains, locus YLR342W, strain FKS1 (second series), active compounds read low 1.01 | S. cerevisiae deletion strains, locus YLR342W, strain FKS1, active compounds read low 0.987 | S. cerevisiae deletion strains, locus YLR357W, strain rsc2, active compounds read low 1.01 | S. cerevisiae deletion strains, locus YLR370C, strain arc18, active compounds read low 0.994 | S. cerevisiae deletion strains, locus YLR371W, strain rom2, active compounds read low 0.997 | S. cerevisiae deletion strains, locus YLR384C, strain iki3, active compounds read low 0.993 | S. cerevisiae deletion strains, locus YLR418C, strain cdc73, active compounds read low 0.965 | S. cerevisiae deletion strains, locus YML016C, strain PPZ1, active compounds read low 0.997 | S. cerevisiae deletion strains, locus YML032C, strain rad52, active compounds read low 1.01 | S. cerevisiae deletion strains, locus YML120C, strain ndi1, active compounds read low 0.983 | S. cerevisiae deletion strains, locus YML124C, strain tub3, active compounds read low 0.998 | S. cerevisiae deletion strains, locus YMR058W, strain fet3, active compounds read low 0.994 | S. cerevisiae deletion strains, locus YMR078C, strain ctf18, active compounds read low 1.01 | S. cerevisiae deletion strains, locus YMR125W, strain sto1, active compounds read low 0.983 | S. cerevisiae deletion strains, locus YMR129W, active compounds read low 0.994 | S. cerevisiae deletion strains, locus YMR205C, strain PFK2, active compounds read low 0.968 | S. cerevisiae deletion strains, locus YMR223W, strain ubp8, active compounds read low 0.989 | S. cerevisiae deletion strains, locus YMR231W, strain pep5, active compounds read low 0.993 | S. cerevisiae deletion strains, locus YMR263W, strain SAP30, active compounds read low 0.984 | S. cerevisiae deletion strains, locus YMR307W, strain GAS1, active compounds read low 0.869 | S. cerevisiae deletion strains, locus YNL067W, strain RPL9B, active compounds read low 0.985 | S. cerevisiae deletion strains, locus YNL071W, strain lat1, active compounds read low 0.982 | S. cerevisiae deletion strains, locus YNL128W, strain TEP1, active compounds read low 0.987 | S. cerevisiae deletion strains, locus YNL153C, strain GIM3, active compounds read low 0.996 | S. cerevisiae deletion strains, locus YNL183C, strain NPR1, active compounds read low 0.96 | S. cerevisiae deletion strains, locus YNL209W, strain ssb2, active compounds read low 0.995 | S. cerevisiae deletion strains, locus YNL233W, strain BNI4, active compounds read low 0.989 | S. cerevisiae deletion strains, locus YNL248C, strain rpa49, active compounds read low 0.984 | S. cerevisiae deletion strains, locus YNL250W, strain rad50, active compounds read low 1 | S. cerevisiae deletion strains, locus YNL271C, strain bni1, active compounds read low 1 | S. cerevisiae deletion strains, locus YNL298W, strain CLA4, active compounds read low 1 | S. cerevisiae deletion strains, locus YNL307C, strain MCK1, active compounds read low 0.993 | S. cerevisiae deletion strains, locus YNL322C, strain KRE1 (second series), active compounds read low 0.992 | S. cerevisiae deletion strains, locus YNL322C, strain KRE1, active compounds read low 0.992 | S. cerevisiae deletion strains, locus YNR049C, strain mso1, active compounds read low 0.984 | S. cerevisiae deletion strains, locus YNR052C, strain pop2, active compounds read low 1.01 | S. cerevisiae deletion strains, locus YOL006C, strain TOP1, active compounds read low 0.905 | S. cerevisiae deletion strains, locus YOL012C, strain htz1 0.707 | S. cerevisiae deletion strains, locus YOL147C, strain pex11, active compounds read low 1 | S. cerevisiae deletion strains, locus YOR001W, strain rrp6, active compounds read low 0.995 | S. cerevisiae deletion strains, locus YOR061W, strain CKA2, active compounds read low 0.981 | S. cerevisiae deletion strains, locus YOR069W, strain VPS5, active compounds read low 0.979 | S. cerevisiae deletion strains, locus YOR070C, strain gyp1, active compounds read low 0.985 | S. cerevisiae deletion strains, locus YOR080W, strain dia2, active compounds read low 0.995 | S. cerevisiae deletion strains, locus YOR083W, strain WHI5, active compounds read low 0.999 | S. cerevisiae deletion strains, locus YOR106W, strain vam3, active compounds read low 0.958 | S. cerevisiae deletion strains, locus YOR136W, strain idh2, active compounds read low 1.01 | S. cerevisiae deletion strains, locus YOR144C, strain elg1, active compounds read low 1.01 | S. cerevisiae deletion strains, locus YOR184W, strain ser1, active compounds read low 0.991 | S. cerevisiae deletion strains, locus YOR231W, strain MKK1, active compounds read low 1.04 | S. cerevisiae deletion strains, locus YOR265W, strain rbl2, active compounds read low 0.991 | S. cerevisiae deletion strains, locus YOR270C, strain vph1, active compounds read low 0.953 | S. cerevisiae deletion strains, locus YOR290C, strain snf2, active compounds read low 0.995 | S. cerevisiae deletion strains, locus YOR316C, strain cot1, active compounds read low 1 | S. cerevisiae deletion strains, locus YPL051W, strain arl3, active compounds read low 0.989 | S. cerevisiae deletion strains, locus YPL055C, strain LGE1, active compounds read low 0.94 | S. cerevisiae deletion strains, locus YPL078C, strain atp4, active compounds read low 0.988 | S. cerevisiae deletion strains, locus YPL106C, strain sse1, active compounds read low 1.01 | S. cerevisiae deletion strains, locus YPL240C, strain hsp82, active compounds read low 1 | S. cerevisiae deletion strains, locus YPL241C, strain CIN2, active compounds read low 0.995 | S. cerevisiae deletion strains, locus YPL256C, strain CLN2, active compounds read low 1.01 | S. cerevisiae deletion strains, locus YPR119W, strain clb2, active compounds read low 1 | S. cerevisiae deletion strains, locus YPR141C, strain kar3, active compounds read low 0.995 | S. cerevisiae deletion strains, locus YPR163C, strain tif3, active compounds read low 1.01 | S. cerevisiae deletion strains, locus YPR167C, strain met16, active compounds read low 1 | S. cerevisiae deletion strains, strain wtn01, active compounds read low 1 | S. cerevisiae strains, strain wild type, active compounds read low 0.981
